Measurements from PubChem BioAssay (NCATS).

Test: Confirmation and Secondary Assay for Modulators of Hemoglobin Beta Chain Splicing at IVS2 654 locus (AID 910);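 further: HeLa cells stably carrying EGFP split by mutant beta-globin IVS2-654 intron; per-well total GFP intensity by laser scanning cytometry after 2-day treatment; % of control where 0% means no effect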
Details: HeLa EGFP-654 splicing reporter, GFP fluorescence, 48 h; series mostly up to 46.1 µM; activation (splicing correction): at the top concentration; active means well fitted activation curve with a large enough effect; inconclusive means small, poorly fitted or top-dose-only effect; inactive means flat fitted curve, though single readings scatter
Summary of the method: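 Readout: per-well total peak green fluorescence (488 nm ex, 500–520 nm em) from objects 5–250 µm, reflecting correct splicing of an EGFP-654 reporter. Compounds were applied for 2 days at 37 °C to overnight-plated HeLa EGFP-654 cells; controls were DMSO and 500 nM IVS2-654 PNA.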

Activation (splicing correction), inactive:
CS(C)(=O)=O 7.24%
COc1ccc(-c2coc3cc(OC)cc(OC)c3c2=O)cc1 2.56% [at 38.3 µM]
Cc1cc(O)c(C)c(O)c1C(=O)O 0.972%
CC1O[C@@H](O[C@@H]2C(O)C[C@H](O[C@@H]3C(O)C[C@@H](OC4CC[C@@]5(C)C6CC[C@]7(C)C(C8=CC(=O)OC8)CC[C@@]7(O)C6CC[C@@H]5C4)OC3C)OC2C)CC(O)[C@H]1O (stereo not given in full) -5.32%
O=C(O)C(S)[C@@H](S)C(=O)O (stereo not given in full) 9.1%
Nc1nc2c(ncn2C2CC(O)C(CO)O2)c(=O)[nH]1 (stereo not given) 0.882% [at 38.3 µM]
COc1ccc(C2COc3c(ccc(O)c3OC)C2)c(OC)c1O (stereo not given) 5.54%
CN(N=O)C(=O)N[C@H]1C(O)C(O)C(CO)O[C@@H]1O (stereo not given in full) 0.851%
CC1/C=C/C=C/C=C/C=C/C=C/C=C/C=C/C(OC2OC(C)C(O)C(N)C2O)CC2O[C@@](O)(CC(O)CC(O)C(O)CCC(O)CC(O)CC(=O)OC(C)[C@H](C)C1O)CC(O)C2C(=O)O (stereo not given in full) 2.19%
COC(=O)c1c(C)cc(O)cc1O 0.858% [at 38.3 µM]
CC1c2cccc(O)c2C(O)=C2C(=O)[C@]3(O)C(O)=C(C(N)=O)C(=O)C(N(C)C)C3C(O)C21 (stereo not given in full) 2.67%
COc1cc(C(C)=O)cc(OC)c1O -2.61% [at 38.3 µM]
CC(=O)OC(C)(C)C1Cc2cc3ccc(=O)oc3cc2O1 (stereo not given) -0.133% [at 38.3 µM]
NC(=O)c1ccc[n+]([C@@H]2OC(COP(=O)([O-])OP(=O)(O)OCC3OC(n4cnc5c(N)ncnc54)C(O)C3O)C(O)C2O)c1 (stereo not given in full) 5.41%
C[C@]12CCC(=O)C=C1CCC1C2C(O)C[C@]2(C)C1CC[C@]2(O)C(=O)COC(=O)CCC(=O)O (stereo not given in full) -0.0003%
NC1C(O)OC(CO)[C@@H](O)[C@@H]1O[C@H]1O[C@@H](C(=O)O)C(O)C(O)C1O (stereo not given in full) 0.0942% [at 38.3 µM]
CC(CCC(=O)O)C1CCC2C3C(=O)CC4CC(=O)CC[C@@]4(C)C3CC(=O)[C@]12C (stereo not given in full) -1.49%
Cc1onc(-c2c(Cl)cccc2Cl)c1C(=O)NC1C(=O)N2C1SC(C)(C)C2C(=O)O (stereo not given) 5.24%
C=C1C([C@@]2(C)C(OC(C)=O)CC(=O)O[C@@](C)(COC(C)=O)C2CC(=O)OC)C(OC=O)C(OC(=O)C(O)C(C)CC)[C@]2(C)C(c3ccoc3)CC(=O)C12O (stereo not given in full) -1.22%
C=C1C(=O)C23C(O)C1CCC2[C@]12COC3(O)C(O)C1C(C)(C)CC[C@H]2O (stereo not given in full) 22.5%
CC1CCC2C(C)(C)C3CC12CC[C@]3(C)O (stereo not given in full) -2.15% [at 38.3 µM]
C=C1C(=O)OC2C1CC/C(C)=C/CCC1(C)OC21 (stereo not given) -1.46% [at 38.3 µM]
O=C1C=CC2=C3c4cc(O)c(O)cc4C[C@]3(O)COC2=C1 -7.13%
COc1ccc(-c2cc(=O)c3cc(OC)ccc3o2)cc1 1.4% [at 38.3 µM]
Nc1ncnc2c1[nH]c(=O)n2C1CC(O)C(CO)O1 (stereo not given) -0.154% [at 38.3 µM]
COc1cc2ccc(=O)oc2c(OC)c1OC 5.07%
COc1cc(OC)c2c(=O)c(-c3ccccc3)c(C)oc2c1OC 2.45% [at 38.3 µM]
COc1ccc2c(=O)ccoc2c1 -0.163% [at 38.3 µM]
COC(=O)CC1C(C)(C)C(=O)C2CC3C4=CC(=O)OC(c5ccoc5)[C@]4(C)CCC3[C@@]1(C)C2=O (stereo not given in full) -4.08%
O=c1[nH]cnc2c1ncn2C1CC(O)C(CO)O1 (stereo not given) 0.685% [at 38.3 µM]
O=C(O)/C=C/C=C/c1ccccc1 5.28% [at 38.3 µM]
Cc1cc(O)cc(=O)o1 -1.73%
O=C1OC(C(O)CO)C(O)=C1O (stereo not given) 0.456%
O=C(O)c1cc2ccccc2[nH]1 8.07%
COC1=CC(=O)C=C(OC)C1=O 7.82%
Cc1cc(=O)oc2cc(O)c(O)cc12 2.93% [at 38.3 µM]
CC1CC2C(C(O)C[C@]3(C)C2CC[C@]3(O)C(=O)CO)[C@]2(C)C=CC(=O)C=C12 (stereo not given in full) -2.89%
O=c1c2cc(O)c(O)cc2oc2cc(O)c(C3OC(CO)C(O)C(O)C3O)c(O)c12 (stereo not given) 13.1%
COC(=O)CC1[C@@]2(C)C[C@]34OC5(C)OC6(C7CC(=O)OC(c8ccoc8)[C@]7(C)CCC6(O5)[C@]13C)C(OC(C)=O)[C@]4(OC(C)=O)C2OC(C)=O (stereo not given in full) 0.279% [at 38.3 µM]
Nc1ncnc2c1nc(Br)n2C1OC(CO)C(O)C1O (stereo not given) 0.98% [at 38.3 µM]
